Measurements published in PubChem BioAssay (NCI).
About 83,000 compounds went through this panel and 20% of them were active in at least one assay; those are over-represented in the sample as a whole.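 Values shown are percent growth following 48 h exposure of cells in 96-well plates to a single concentration of compound; below 10 was considered active.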 Active and inactive are the calls of the source.

Key:
Assay in all cases: NCI-60 one-dose screen, 48 h (100 = growth as untreated, 0 = no growth, -100 = all killed)
SK-MEL-2 melanoma = settings: 10 µM unless noted
SN12C renal = settings: 10 µM unless noted
UO-31 renal = settings: 10 µM unless noted
TK-10 renal = settings: 10 µM unless noted
ACHN renal = settings: 10 µM unless noted
CAKI-1 renal = settings: 10 µM unless noted
HL-60(TB) leukemia = settings: 10 µM unless noted
CCRF-CEM leukemia = settings: 10 µM unless noted
MOLT-4 leukemia = settings: 10 µM unless noted
SR leukemia = settings: 10 µM unless noted
RPMI-8226 leukemia = settings: 10 µM unless noted
OVCAR-8 ovarian = settings: 10 µM unless noted
OVCAR-5 ovarian = settings: 10 µM unless noted
OVCAR-4 ovarian = settings: 10 µM unless noted
SK-OV-3 ovarian = settings: 10 µM unless noted
IGROV1 ovarian = settings: 10 µM unless noted
OVCAR-3 ovarian = settings: 10 µM unless noted
HS 578T breast = settings: 10 µM unless noted
A498 renal = settings: 10 µM

Measured: growth

COc1ccc(C2=N[C@@H](Cc3ccccc3)C(=O)Nc3ccsc32)cc1
inactive: SN12C renal 54.3% | UO-31 renal 57% | TK-10 renal 70.3% | ACHN renal 55.7% | CAKI-1 renal 50.7% | CCRF-CEM leukemia 32.1% | MOLT-4 leukemia 35.7% | RPMI-8226 leukemia 41.7% | OVCAR-8 ovarian 70.4% | OVCAR-5 ovarian 84.1% | OVCAR-4 ovarian 69.9% | SK-OV-3 ovarian 67.4% | IGROV1 ovarian 66% | HS 578T breast 65.4%
active: SK-MEL-2 melanoma -4.24% | HL-60(TB) leukemia 8.11% | SR leukemia 8.97% | OVCAR-3 ovarian 3.83%

C/C(=C\c1ccn(-c2ccccc2N)n1)[C@@H]1C[C@@H]2O[C@]2(C)CCC[C@H](C)[C@H](O)[C@@H](C)C(=O)C(C)(C)[C@@H](O)CC(=O)O1
inactive: SK-MEL-2 melanoma 33.2% | SN12C renal 38% | UO-31 renal 41.5% | TK-10 renal 51.6% | ACHN renal 46.3% | CAKI-1 renal 40.4% | CCRF-CEM leukemia 19.6% | MOLT-4 leukemia 12.4% | SR leukemia 17.4% | OVCAR-8 ovarian 26.2% | OVCAR-5 ovarian 31.6% | OVCAR-4 ovarian 51.2% | SK-OV-3 ovarian 40.2% | IGROV1 ovarian 41.5%
active: HL-60(TB) leukemia 9.72% | OVCAR-3 ovarian -2.9% | HS 578T breast 7.14%

COc1ccc(/C=C\c2cc(OC)c(OC)c(OC)c2)c(NS(=O)(=O)c2ccc(F)cc2)c1O
inactive: SN12C renal 28.1% | UO-31 renal 48% | TK-10 renal 59.3% | ACHN renal 24.4% | CAKI-1 renal 20.8% | HL-60(TB) leukemia 10.1% | CCRF-CEM leukemia 17.4% | MOLT-4 leukemia 19.6% | RPMI-8226 leukemia 23.3% | OVCAR-8 ovarian 22.5% | OVCAR-5 ovarian 40.4% | OVCAR-4 ovarian 29.3% | SK-OV-3 ovarian 12.4% | IGROV1 ovarian 28.3% | HS 578T breast 25.3%
active: SK-MEL-2 melanoma -6.87% | OVCAR-3 ovarian -37.8%

C#C[C@]1(OC(=O)CCCCCC)CC[C@H]2[C@@H]3CCC4=CC(=O)CC[C@@H]4[C@H]3CC[C@@]21C
inactive: SK-MEL-2 melanoma 55.1% | SN12C renal 47.3% | UO-31 renal 54.7% | TK-10 renal 54.7% | ACHN renal 54.2% | CAKI-1 renal 56.1% | A498 renal 80.5% | MOLT-4 leukemia 26.1% | OVCAR-8 ovarian 51.9% | OVCAR-5 ovarian 65.4% | OVCAR-4 ovarian 53.6% | SK-OV-3 ovarian 55.1% | IGROV1 ovarian 42.5% | OVCAR-3 ovarian 73% | HS 578T breast 72%
active: HL-60(TB) leukemia 4.53% | RPMI-8226 leukemia 1.02%

CC(=O)[O][Hg][c]1c(N)c(C)cc(C)c1F
active: SN12C renal 5.86% | HL-60(TB) leukemia -12.7% | MOLT-4 leukemia -11.2% | SR leukemia -11.2% | RPMI-8226 leukemia -12.3% | OVCAR-8 ovarian -29.5% | IGROV1 ovarian -32.7% | OVCAR-3 ovarian -45.8%
inactive: SK-MEL-2 melanoma 11.6% | UO-31 renal 35.1% | TK-10 renal 97.4% | ACHN renal 62.9% | CAKI-1 renal 45.8% | A498 renal 101% | OVCAR-5 ovarian 47.3% | OVCAR-4 ovarian 42% | SK-OV-3 ovarian 69.8% | HS 578T breast 26.8%

COc1ccc(S(=O)(=O)Nc2c(/C=C\c3cc(OC)c(OC)c(OC)c3)ccc(OC)c2O)cc1OC
inactive: SN12C renal 31% | UO-31 renal 49.3% | TK-10 renal 70.9% | ACHN renal 29.6% | CAKI-1 renal 22.8% | MOLT-4 leukemia 16.8% | SR leukemia 15.9% | RPMI-8226 leukemia 25.4% | OVCAR-8 ovarian 20.3% | OVCAR-5 ovarian 33.7% | OVCAR-4 ovarian 43% | IGROV1 ovarian 23.9% | HS 578T breast 16.3%
active: SK-MEL-2 melanoma 9.91% | HL-60(TB) leukemia 4.28% | SK-OV-3 ovarian 9.89% | OVCAR-3 ovarian -20.9%

CC(=O)OC1CCC2C3CCC4=C/C(=N/OC(=O)c5ccc(N(CCCl)CCCl)cc5)CCC4(C)C3CC(C)C12 (centres undefined)
inactive: SK-MEL-2 melanoma 104% | SN12C renal 72.6% | TK-10 renal 92.6% | ACHN renal 58.1% | CAKI-1 renal 73.9% | A498 renal 63.3% | HL-60(TB) leukemia 33.7% | MOLT-4 leukemia 57.7% | RPMI-8226 leukemia 70.8% | OVCAR-8 ovarian 54.5% | OVCAR-5 ovarian 101% | OVCAR-4 ovarian 72% | SK-OV-3 ovarian 114% | OVCAR-3 ovarian 59.7% | HS 578T breast 26.3%
active: UO-31 renal -32% | IGROV1 ovarian -59.1%

COc1ccc(Nc2ccc([N+](=O)[O-])cc2[N+](=O)[O-])cc1CN(CCCl)CCCl
inactive: SK-MEL-2 melanoma 42.9% | SN12C renal 21.4% | UO-31 renal 31.4% | TK-10 renal 56.7% | ACHN renal 15.2% | A498 renal 18.5% | OVCAR-8 ovarian 30.6% | OVCAR-5 ovarian 50.2% | OVCAR-4 ovarian 52.8% | SK-OV-3 ovarian 48.3% | IGROV1 ovarian 32.7% | HS 578T breast 66.7%
active: HL-60(TB) leukemia -17.7% | CCRF-CEM leukemia 2.14% | MOLT-4 leukemia 0.406% | SR leukemia 7.8% | RPMI-8226 leukemia 0.0676%

CC(=O)O[C@H]1CC[C@]2(C)[C@H]3CC[C@]4(C)[C@@H](OC(C)=O)CC[C@H]4[C@@H]3[C@@H](C)[C@]2(O)C1
inactive: SK-MEL-2 melanoma 99.1% | SN12C renal 101% | UO-31 renal 88.7% | TK-10 renal 112% | ACHN renal 112% | A498 renal 105% | CCRF-CEM leukemia 93.1% | MOLT-4 leukemia 87.9% | SR leukemia 96.1% | RPMI-8226 leukemia 100% | OVCAR-8 ovarian 115% | OVCAR-5 ovarian 108% | OVCAR-4 ovarian 110% | SK-OV-3 ovarian 117% | IGROV1 ovarian 116% | OVCAR-3 ovarian 127% | HS 578T breast 110%

O=C(O)c1ccc([S-])cc1.[Au+].c1ccc(CN2[CH-]N(Cc3ccccc3)C(c3ccccc3)=C2c2ccccc2)cc1
active: SK-MEL-2 melanoma -43.2% | SN12C renal -67.8% | UO-31 renal -79.4% | TK-10 renal -61.7% | ACHN renal -65.7% | A498 renal -33.8% | CCRF-CEM leukemia 1.41% | MOLT-4 leukemia -1.59% | RPMI-8226 leukemia -11% | OVCAR-8 ovarian 1.87% | OVCAR-5 ovarian -14.2% | SK-OV-3 ovarian -5% | IGROV1 ovarian -58.6% | OVCAR-3 ovarian -95.2%
inactive: OVCAR-4 ovarian 38.1%

CCCCCC1(CCBr)C(=O)NC(=O)NC1=O
inactive: SK-MEL-2 melanoma 105% | SN12C renal 107% | UO-31 renal 86.7% | TK-10 renal 111% | ACHN renal 102% | A498 renal 88.4% | CCRF-CEM leukemia 102% | MOLT-4 leukemia 104% | SR leukemia 94.7% | RPMI-8226 leukemia 97.5% | OVCAR-8 ovarian 97.3% | OVCAR-5 ovarian 96.6% | OVCAR-4 ovarian 111% | SK-OV-3 ovarian 99.1% | IGROV1 ovarian 112% | OVCAR-3 ovarian 104%

O=[N+]([O-])c1ccc(OP(=O)(CCl)N(CCCl)CCCl)cc1 (centres undefined)
inactive: SK-MEL-2 melanoma 81.9% | SN12C renal 112% | UO-31 renal 84.4% | TK-10 renal 99.6% | ACHN renal 101% | CAKI-1 renal 95.2% | A498 renal 109% | HL-60(TB) leukemia 94.4% | MOLT-4 leukemia 89.7% | SR leukemia 87.9% | RPMI-8226 leukemia 104% | OVCAR-8 ovarian 100% | OVCAR-5 ovarian 99.6% | OVCAR-4 ovarian 104% | SK-OV-3 ovarian 106% | IGROV1 ovarian 104% | OVCAR-3 ovarian 118%

COc1ccc(/C=C\c2cc(OC)c(OC)c(OC)c2)c(NS(=O)(=O)c2ccc(C)cc2)c1O
inactive: SN12C renal 35.6% | UO-31 renal 53.4% | TK-10 renal 65.2% | ACHN renal 23.7% | CAKI-1 renal 19.8% | CCRF-CEM leukemia 21.9% | MOLT-4 leukemia 20.8% | RPMI-8226 leukemia 31.5% | OVCAR-8 ovarian 25.1% | OVCAR-5 ovarian 38.8% | OVCAR-4 ovarian 31.5% | SK-OV-3 ovarian 25.1% | IGROV1 ovarian 32.2% | HS 578T breast 39.9%
active: SK-MEL-2 melanoma -6.34% | HL-60(TB) leukemia 9.18% | OVCAR-3 ovarian -30.9%

CC(C)=CCc1c(O)c(C(=O)CC(C)C)c(O)c2c(-c3ccccc3)cc(=O)oc12
inactive: SK-MEL-2 melanoma 40.5% | SN12C renal 33.7% | UO-31 renal 44.9% | TK-10 renal 56.8% | ACHN renal 59.4% | CAKI-1 renal 52.4% | A498 renal 32.6% | HL-60(TB) leukemia 27.5% | MOLT-4 leukemia 38.5% | OVCAR-8 ovarian 47.6% | OVCAR-5 ovarian 84.9% | OVCAR-4 ovarian 68.7% | SK-OV-3 ovarian 60.9% | IGROV1 ovarian 62.9% | OVCAR-3 ovarian 33.9%
active: RPMI-8226 leukemia 8.71%

CCCCCCCC[N+](C)(CCCCCCCC)CCCCCCCC
inactive: CCRF-CEM leukemia 85.7% | MOLT-4 leukemia 37.4% | SR leukemia 28.1% | RPMI-8226 leukemia 44.2%
active: SK-MEL-2 melanoma -94.1% | SN12C renal -86.5% | UO-31 renal -100% | TK-10 renal -100% | ACHN renal -93.6% | CAKI-1 renal -98.6% | A498 renal -100% | OVCAR-8 ovarian -100% | OVCAR-5 ovarian -100% | OVCAR-4 ovarian -94.1% | SK-OV-3 ovarian -97.8% | OVCAR-3 ovarian -100% | HS 578T breast -66.6%

C[C@]12CC[C@@H]3c4ccc(Oc5nc(N6CC6)nc(N6CC6)n5)cc4CC[C@H]3[C@@H]1CCC2=O
active: A498 renal -18.5% | CCRF-CEM leukemia 3.37% | MOLT-4 leukemia -25.2% | SR leukemia -5.09% | RPMI-8226 leukemia 0.429%
inactive: SK-MEL-2 melanoma 56.4% | SN12C renal 21.5% | UO-31 renal 28.6% | TK-10 renal 59.6% | ACHN renal 16.3% | CAKI-1 renal 10.9% | OVCAR-8 ovarian 36.4% | OVCAR-5 ovarian 101% | OVCAR-4 ovarian 31.6% | SK-OV-3 ovarian 36.1% | IGROV1 ovarian 27.8% | OVCAR-3 ovarian 15.6% | HS 578T breast 45.4%

COc1ccc(/C=C\c2cc(OC)c(OC)c(OC)c2)cc1NS(=O)(=O)c1ccc(Cl)cc1
inactive: SK-MEL-2 melanoma 69.5% | SN12C renal 79.8% | UO-31 renal 55.1% | TK-10 renal 80.2% | ACHN renal 62.2% | CAKI-1 renal 42.8% | A498 renal 47% | HL-60(TB) leukemia 54.1% | CCRF-CEM leukemia 78% | SR leukemia 51.4% | RPMI-8226 leukemia 64.3% | OVCAR-8 ovarian 78.5% | OVCAR-5 ovarian 83.4% | OVCAR-4 ovarian 55% | SK-OV-3 ovarian 81.9% | IGROV1 ovarian 61.9% | OVCAR-3 ovarian 76.6% | HS 578T breast 67.8%
